High-throughput results deposited in PubChem BioAssay by several laboratories.
Compounds with a hit are over-represented: about 5.6% of the library has one in this group of screens.
PfG6PD inh: PfG6PD (Plasmodium falciparum) enzyme inhibition. hit rate 0.78% among 350,000. PfGluPho enzyme, NADPH resazurin-diaphorase fluorescence. AID 504690. inhibition, % at 20 µM;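 active = inhibition reaching at least a set limit at 20 µM in the primary screen, cut at about 59% in these data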
ALR H2O2 inh: human ALR oxidase inhibition via reduced H2O2. AID 485317. inhibition, % (test concentration not listed). hit rate 3.8% among 290,000. purified ALR, DTT oxidation, H2O2 HRP-luminol luminescence;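 active = mean replicate inhibition above about 79%, with every replicate also reaching it, limit read from the data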
Target sequence (P55789 whole entry, looked up): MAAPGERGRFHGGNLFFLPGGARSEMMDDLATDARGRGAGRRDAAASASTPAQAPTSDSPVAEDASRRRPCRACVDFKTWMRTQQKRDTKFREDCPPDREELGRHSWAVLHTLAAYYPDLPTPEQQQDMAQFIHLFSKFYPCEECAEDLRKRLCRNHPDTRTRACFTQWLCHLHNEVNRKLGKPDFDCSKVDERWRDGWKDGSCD
PfM18AAP inh-1: PfM18AAP enzyme inhibition. recombinant PfM18AAP, H-Glu-NHMec fluorogenic cleavage. inhibition, % at 7.35 µM. hit rate 1.2% among 290,000. AID 1822;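 active = inhibition above the campaign mean inhibition over all tested compounds plus 3 SD, cut at about 28% in these data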
H9c2 protect: myocardial damage modulation in H9c2 cells. H9c2 cardiomyocytes, H2O2 injury protection, ATPLite, 2 h. protection from H2O2 cell death, % at 20 µM. hit rate 0.63% among 360,000. AID 588492;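 active = compounds giving at least 50% protection of heart cells from peroxide-induced death in the single-dose screen, raw or plate-pattern-corrected value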
PHOSPHO1 inh: PHOSPHO1 (human) inhibition. Q8TCT1. recombinant PHOSPHO1, absorbance phosphatase assay. inhibition, % at 13.3 µM. hit rate 1.1% among 290,000. AID 1565; in the data active = inhibition above about 60%
Target sequence (Q8TCT1 whole entry, looked up): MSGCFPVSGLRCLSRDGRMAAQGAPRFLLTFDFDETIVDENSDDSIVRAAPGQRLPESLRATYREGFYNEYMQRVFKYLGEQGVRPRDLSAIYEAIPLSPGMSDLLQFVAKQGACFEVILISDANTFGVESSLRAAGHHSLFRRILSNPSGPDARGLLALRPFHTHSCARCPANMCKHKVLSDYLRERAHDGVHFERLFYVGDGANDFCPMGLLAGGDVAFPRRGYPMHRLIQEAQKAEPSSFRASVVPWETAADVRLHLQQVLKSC
PfM18AAP inh-2: confirmation of Plasmodium falciparum M18 aspartyl aminopeptidase inhibitors; shares compounds with PfM18AAP inh-1; inhibition, % at 7.35 µM; recombinant PfM18AAP, H-Glu-NHMec fluorogenic cleavage; hit rate 28% among 2,400;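 active = mean inhibition over replicate wells above the hit cutoff set for the earlier primary screen, cut at about 29% in these data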
CTSL1 confirm: Cathepsin L (human) inhibition, confirmation; shares compounds with PfM18AAP inh-1; inhibition, % at 5.96 µM; purified cathepsin L1, Z-Leu-Arg-MCA fluorescence; AID 2178; 2,400 tested, under 10 active;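 active = average inhibition across replicates above the hit cutoff set in the earlier primary screen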
PfG6PD confirm: confirmation of Plasmodium falciparum G6PD inhibitors | shares compounds with PfG6PD inh | recombinant PfGluPho, NADPH-diaphorase-resazurin fluorescence | inhibition, % at 20 µM | hit rate 34% among 2,400 | AID 504753;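 active = inhibition of at least 50% at 20 µM in any single replicate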
Diaphorase 10uM: inhibits diaphorase or oxidizes, flagging false PfG6PD hits | shares compounds with PfG6PD inh | diaphorase-coupled resazurin reduction, fluorescence, NADPH 10 uM | inhibition, % at 20 µM | hit rate 39% among 820;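 active = average inhibition reaching 50% or more with the compound at 20 µM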;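 note: resorufin red fluorescence formed as diaphorase reduces resazurin using NADPH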
Diaph ctr 30uM: inhibits diaphorase or oxidizes, flagging false PfG6PD hits. AID 504863. inhibition, % at 20 µM. hit rate 29% among 820. shares compounds with PfG6PD inh. Diaphorase/resazurin coupled assay, resorufin fluorescence, 30 uM NADPH;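 active = inhibition averaging 50% or more, tested at 20 µM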
Numbers stand for hits; – = inactive; · = no result shown.

SMILES	PfG6PD inh	ALR H2O2 inh	PfM18AAP inh-1	H9c2 protect	PHOSPHO1 inh	PfG6PD confirm	others
CCC(C)c1cnc(CC(C)C)c(=O)n1O (configuration not stated)	·	·	·	–	·	·
O=C1NC(=O)C(=Cc2csc3ccccc23)C(=O)N1	65	–	–	–	–	–
NS(=O)(=O)c1ccc(-c2ccc(C=C3C(=O)NC(=O)NC3=O)o2)cc1	78	98	–	–	–	80	Diaphorase 10uM=–;Diaph ctr 30uM=–
COc1cc2c(cc1O)[C@@H]1Cc3ccc(OC)c(O)c3CN1CC2	–	–	·	–	·	·
NS(=O)(=O)c1ccc(N=Nc2c(O)[nH]c(=S)[nH]c2=O)cc1	–	–	32	–	–	·	PfM18AAP inh-2=–;CTSL1 confirm=–
Cc1nc2ccc(P(=O)(O)O)cc2s1	·	–	50	·	–	·	PfM18AAP inh-2=–;CTSL1 confirm=–
CCN1CCN(c2ccc(NC(C)=O)cc2Cl)CC1	–	–	–	–	–	·
CN1CCc2cc3c(cc2C1)OCO3	–	·	·	–	·	·
O=C1NCN(c2ccccc2)C12CCN(C(c1nnnn1C1CCCCC1)C1CC1)CC2 (configuration not stated)	·	·	·	–	·	·
Cc1cccc(C)c1-n1nnnc1C(c1ccccc1OC(F)(F)F)N1CCC(n2c(=O)[nH]c3ccccc32)CC1 (configuration not stated)	·	·	·	–	·	·
CCCN1CCc2cc(O)cc3c2[C@H]1Cc1ccc(O)c(O)c1-3	86	99	·	–	·	77	Diaphorase 10uM=–;Diaph ctr 30uM=–
CNC(=O)Oc1ccc(-c2cn3cc(Cl)ccc3n2)cc1	68	–	–	–	–	–
CC(C)(C)n1nnnc1C(c1cccc2ccccc12)N1CCC2(CC1)C(=O)NCN2c1ccccc1 (configuration not stated)	·	·	·	–	·	·
O=C(NC1(C(F)(F)F)Oc2ccccc2O1)N1CCC2(CC1)OCCO2	–	–	71	–	–	·	PfM18AAP inh-2=68;CTSL1 confirm=–
CN1C(=O)NC(=O)/C(=C\c2ccc([N+](=O)[O-])o2)C1=O	–	–	–	–	–	·
O=C(CCc1ccccc1)N1Cc2cc(N3CCCCC3)ccc2-n2nncc2C1	·	·	·	–	·	·
Cc1ccc(NP(=O)(c2ccccc2)c2nc3ccccc3s2)cc1 (configuration not stated)	–	–	–	–	–	·
CNS(=O)(=O)c1ccc(-c2ccc(C=C3C(=O)NC(=O)NC3=O)o2)cc1	81	88	–	–	–	55	Diaphorase 10uM=–;Diaph ctr 30uM=–
C=CCNC(=S)N1Cc2cc(Br)ccc2-n2nncc2C1	·	·	·	–	·	·
CC(=O)n1cc(C=C2C(=O)NC(=O)NC2=O)c2ccccc21	66	·	–	–	–	–
C=CCn1c(O)c(/C(C)=N/NC(=S)Nc2ccccc2)c(=O)[nH]c1=O	–	–	–	–	–	·
O=C1NC(=O)C(=Cc2ccc(-c3cc(Cl)ccc3[N+](=O)[O-])o2)C(=O)N1	69	·	–	–	–	–
O=C1C=C(N2CC2)c2ccccc2C1=O	100	·	·	–	·	72	Diaphorase 10uM=54;Diaph ctr 30uM=63
CC1(C)CC(=O)CC(C)(C)N1O	–	·	·	–	·	·
CC1=C(O)C(=O)C=C2C1=CC=C1C2(C)CCC2(C)C3CC(C)(C(=O)O)CCC3(C)CCC12C (configuration not stated)	81	·	·	–	·	71	Diaphorase 10uM=–;Diaph ctr 30uM=–
SMILES	PfG6PD inh	ALR H2O2 inh	PfM18AAP inh-1	H9c2 protect	PHOSPHO1 inh	PfG6PD confirm	others
COCCNC(=O)c1c(N)n(Cc2ccco2)c2nc3ccccc3nc12	60	–	–	–	–	–
c1ccc(Nc2ccc3ccccc3c2)cc1	–	·	·	–	·	·
CC1C(=O)CC2(C(C)C)CC12 (configuration not stated)	·	·	·	–	·	·
CC(C)Nc1ccc(Nc2ccccc2)cc1	106	99	·	–	·	52	Diaphorase 10uM=–;Diaph ctr 30uM=–
O=C(CSC1c2ccccc2-c2ccccc21)N/N=C/c1ccc(C(=O)O)cc1	–	–	–	–	–	·
CSCCC(c1nnnn1C(C)(C)C)N1CCC2(CC1)C(=O)NCN2c1ccccc1 (configuration not stated)	·	·	·	–	·	·
CC(C)=CCOc1c2occc2cc2ccc(=O)oc12	68	–	–	–	–	–
O=C1NC(=O)C(=Cc2cc3c(cc2[N+](=O)[O-])OCO3)C(=O)N1	–	–	40	–	–	·	PfM18AAP inh-2=–;CTSL1 confirm=–
O=c1[nH]sc2cc(F)ccc12	63	·	58	–	–	53	PfM18AAP inh-2=37;CTSL1 confirm=–;Diaphorase 10uM=–;Diaph ctr 30uM=–
CC1=NN(c2ccccc2)C(=O)C1/C=C1\C(=O)NC(=O)N(c2cc(C)cc(C)c2)C1=O (configuration not stated)	–	–	–	–	–	·
CN1CCc2cc(O)cc3c2[C@H]1Cc1ccc(O)c(O)c1-3	86	99	·	–	·	83	Diaphorase 10uM=–;Diaph ctr 30uM=–
O=[N+]([O-])c1ccc(N2CCOCC2)c2c1no[n+]2[O-]	–	·	·	–	·	·
O=C1NC(=S)NC(=O)C1=Cc1ccc(Br)s1	65	–	–	–	–	84	Diaphorase 10uM=–;Diaph ctr 30uM=–
O=C1NC(=O)C(=Cc2ccc(-c3ccccc3[N+](=O)[O-])o2)C(=O)N1	88	·	–	–	–	76	Diaphorase 10uM=–;Diaph ctr 30uM=–
CN1CCN(c2ccc3nccnc3c2)CC1	–	–	–	–	–	·
N#Cc1ccc(NC(=S)N2Cc3ccccc3-n3nncc3C2)cc1	–	·	·	–	·	·
COc1cc(/C=C/c2nc3ccccc3c(=O)n2-c2ccccc2O)ccc1O	84	–	–	50	–	–
CN1CCc2cc3c(c4c2C1Cc1ccccc1-4)OCO3 (configuration not stated)	89	–	50	–	–	–	PfM18AAP inh-2=–;CTSL1 confirm=46
CS(=O)(=O)c1ccc(C2=C(CNC(=O)c3nccs3)[C@H]3CC[C@@H](C2)N3Cc2ccco2)cc1	–	·	·	–	·	·
